In the library only some 4% were active in any assay of this set; here they are far more common.
Gli-Sufu block = Gli-Sufu pathway antagonists, primary screen, luciferase luminescence, Sufu-KO-LIGHT cells, uHTS. Sufu-KO-LIGHT fibroblasts, Gli luciferase reporter luminescence. inhibition, % at 5 µM. 340,000 tested, 0.74% active. AID 588413, 2011;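 active = inhibition above about 55%, limit read from the data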;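 note: 0% = DMSO-treated cells and 100% = wells with medium but no cells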
Beta cell apopt = inhibitors of cytokine-induced beta cell apoptosis, primary screen, luminescence | INS-1E cytokine-induced death, ATP luminescence, 48 h; percent of positive-control rescue, neutral wells zero | protection from apoptosis, % (no concentration beside the values) | 300,000 tested, 0.8% active | AID 435005, 2010;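 active = Every replicate reaches about 75%, or at least half do and their mean reaches it too, limit read from the data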;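 note: 0% = cytokine-treated negative control wells and 100% = positive control rescue; higher means more ATP so stronger rescue from cytokine killing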
Shn3 3UTR inh = reduction of Shn3 3'UTR firefly luciferase signal, primary screen, Schnurri-3 inhibitor project, cell-based, Clone20 osteoblasts, set 2. Clone20 osteoblast Shn3 3'UTR firefly luciferase, 24 h. inhibition, % at 12.5 µM. 360,000 tested, 0.52% active. AID 588674, 2011;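 active = mean inhibition of at least 75% with every replicate also reaching 75%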;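 note: 0% = median of neutral control wells and 100% = pilot-screen positive control compound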
PAX8 reporter = inhibitors of PAX8-driven TPO luciferase reporter, primary screen, RMG-I cells, single concentration | SteadyGlo, 24 h | inhibition, % at 12.6 µM | 360,000 tested, 1.2% active;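 active = mean replicate inhibition at least 60% with every replicate also reaching 60%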;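 note: luciferase light reporting Pax8 driven TPO promoter activity; plate controls were median of neutral control wells for no effect and mitoxantrone controls for full effect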
Mdm2-MdmX inh = inhibitors of human Mdm2-MdmX association, primary screen, cell-based, luminescence, split luciferase, SaOS-2, uHTS; inhibition, % at 8 µM; SaOS-2 split-luciferase Mdm2/MdmX complementation; Protein Mdm4 (Homo sapiens) + E3 ubiquitin-protein ligase Mdm2 (Homo sapiens), …; 330,000 tested, 3% active; AID 485346, 2010;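 active = inhibition of at least 50% at 8 µM in the primary screen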
Target sequence (O15151 whole entry, looked up): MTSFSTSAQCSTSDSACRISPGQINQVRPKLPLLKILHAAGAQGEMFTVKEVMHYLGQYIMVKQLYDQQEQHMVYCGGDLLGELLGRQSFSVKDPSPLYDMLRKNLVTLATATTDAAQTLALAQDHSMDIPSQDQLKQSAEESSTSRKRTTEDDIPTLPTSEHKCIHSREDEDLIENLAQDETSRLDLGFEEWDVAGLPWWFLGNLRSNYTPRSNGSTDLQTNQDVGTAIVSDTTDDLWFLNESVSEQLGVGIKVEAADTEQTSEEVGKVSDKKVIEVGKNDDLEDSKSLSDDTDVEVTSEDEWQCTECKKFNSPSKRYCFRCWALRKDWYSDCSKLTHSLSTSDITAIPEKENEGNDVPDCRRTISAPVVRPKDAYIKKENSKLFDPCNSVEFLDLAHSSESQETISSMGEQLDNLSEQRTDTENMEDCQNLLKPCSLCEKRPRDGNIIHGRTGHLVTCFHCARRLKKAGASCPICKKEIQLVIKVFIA
Target sequence (Q00987 whole entry, looked up): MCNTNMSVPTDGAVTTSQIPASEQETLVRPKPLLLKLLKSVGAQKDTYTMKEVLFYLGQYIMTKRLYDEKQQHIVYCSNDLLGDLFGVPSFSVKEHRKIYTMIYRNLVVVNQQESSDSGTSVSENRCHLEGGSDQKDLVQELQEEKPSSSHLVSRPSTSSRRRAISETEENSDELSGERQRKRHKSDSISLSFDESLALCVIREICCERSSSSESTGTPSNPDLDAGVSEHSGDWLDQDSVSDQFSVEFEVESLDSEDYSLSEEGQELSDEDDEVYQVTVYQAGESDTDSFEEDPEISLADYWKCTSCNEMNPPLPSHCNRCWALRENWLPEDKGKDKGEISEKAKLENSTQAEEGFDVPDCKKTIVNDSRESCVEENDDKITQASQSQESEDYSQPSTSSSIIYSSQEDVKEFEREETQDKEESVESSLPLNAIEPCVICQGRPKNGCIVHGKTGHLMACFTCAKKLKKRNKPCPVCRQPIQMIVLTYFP
CSC inhib = cancer stem cell viability inhibitors, primary screen, luminescence | 300,000 tested, 1.1% active | inhibition, % at 7.5 µM | cancer stem cell-like cells viability; in the data active = inhibition above about 75%; tested in HMLE shEcad cells
Mdm2-MdmX conf = Mdm2-MdmX complex disruptors, retested hits, confirmation, luminescence, single concentration; Mdm2-MdmX binding, luminescent assay; inhibition, % at 8 µM; shares compounds with Mdm2-MdmX inh; 10,000 tested, 55% active; in the data active = inhibition above about 40%
Full FLuc ctr = full-length luciferase signal inhibition, confirmation, counter-screen for Mdm2/MdmX interaction inhibitor project, cell-based, single concentration, SaOS-2. AID 504607, 2011. inhibition, % at 8 µM. SaOS-2 full-length luciferase counterscreen, luminescence. 6,200 tested, 77% active. shares compounds with Mdm2-MdmX inh;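 active = mean inhibition at 8 µM reaching about 37%, which flags the compound as non-specific, limit read from the data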;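 note: p53-null SaOS-2 cells with luciferase driven by a doxycycline-inducible promoter; compound on cells about two nights before reading with doxycycline added after day one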
* marks the source's active call; other numbers are inactive results; ? = inconclusive; . = not tested or not shown.

SMILES	Gli-Sufu block	Beta cell apopt	Shn3 3UTR inh	PAX8 reporter	Mdm2-MdmX inh	CSC inhib	Mdm2-MdmX conf	others
CC(C)NC(=O)Nc1ccc2c(c1)C(=O)N([C@H](C)CO)C[C@@H](C)[C@H](CN(C)C)O2	.	.	.	-11	.	.	.
CCc1ccc2nc(Nc3nc(COC)cc(=O)[nH]3)nc(C)c2c1	-2	.	-21	.	12	.	.
C[C@H]1CN([C@@H](C)CO)C(=O)Cc2cc(NC(=O)Nc3ccc(C(F)(F)F)cc3)ccc2O[C@H]1CN(C)S(=O)(=O)c1cn(C)cn1	.	.	.	38	.	.	.
C=CCn1c(CNc2ccc(C)cc2)nnc1SCC(=O)N/N=C/c1ccc(O)cc1O	5	1	1	.	57*	106*	56*	Full FLuc ctr=36
COCCN1Cc2cccc(C(=O)Nc3ccc(-c4nc5ccccc5[nH]4)cc3)c2C1=O	6	1	20	-16	40	.	.
CC(=O)c1ccc(N2CCN(C(=O)c3ccc4ccccc4n3)CC2)cc1	-5	-3	-18	19	-20	-16	.
Cc1ccc(N2CC(C(=O)N(C)CC(=O)Nc3ccc(Cl)c(C(F)(F)F)c3)CC2=O)cc1 (stereo not given)	4	-4	36	25	59*	16	44*	Full FLuc ctr=66*
COc1ccc(CN(C)C[C@@H]2OCCCC[C@H](C)Oc3ccc(NC(=O)Nc4ccc(F)cc4)cc3C(=O)N([C@@H](C)CO)C[C@H]2C)cc1	.	.	.	12	.	.	.
CCOC(=O)C1=C(C)N(CCCC(=O)O)C(=O)NC1c1ccccc1 (stereo not given)	-4	-1	-4	5	0	-4	.
COc1ccccc1CN1[C@H](CO)[C@H]2c3ccccc3N(C(=O)c3ccncc3)C[C@H]21	.	.	.	12	.	.	.
COc1ccc(C(=O)N2C[C@H]3[C@@H](c4ccccc42)[C@H](CO)N3C(=O)c2ccc(F)cc2)cc1	.	.	.	1	.	.	.
CC1=CC(=O)C(C(C)C)=C/C1=N\OC(=O)c1cccc2nc(C)oc12	28	-5	8	31	53*	7	20
c1ccc(-c2sc3ccccc3c2-c2ccc(OCCN3CCCC3)cc2)cc1	3	6	-3	-6	100*	107*	46*	Full FLuc ctr=58*
O=C1c2ccccc2NC(c2ccc(Cl)cc2Cl)N1O (stereo not given)	4	3	4	.	65*	.	46*	Full FLuc ctr=31
COc1ccccc1-n1c2nc3ccccc3nc2c2c(=O)n(-c3cc(C)cc(C)c3)cnc21	-6	2	33	14	17	-11	.
O=C(Nc1cccc(/C=C/c2ccccn2)c1)c1ccc(-n2cncn2)c([N+](=O)[O-])c1	3	.	-12	18	62*	28	38
COC(=O)c1cccc(Nc2c3c(nc4ccccc24)CCC3)c1	27	.	42	15	64*	.	68*	Full FLuc ctr=63*
CC(=O)/C(C#N)=C1\NC(=O)C(Cc2ccc(C)c(C)c2)S1 (stereo not given)	2	7	15	.	84*	49	91*	Full FLuc ctr=32
CS(=O)c1nc(-c2ccc(Br)cc2)cc(-c2ccccc2)c1C#N (stereo not given)	5	12	76	.	100*	75*	87*	Full FLuc ctr=6
C[C@]12C(=O)N(c3ccc(C(F)(F)F)cc3)C(=O)N1[C@H]1c3ccccc3OC[C@@H]1[C@H]2c1ccccc1	-1	1	-22	-6	57*	8	8
COCCn1c(SCC(=O)Nc2cccc(F)c2)nc2c([nH]c3ccccc32)c1=O	10	23	5	.	88*	3	66*	Full FLuc ctr=47*
C=CCN=C1NN=C(c2cc(C)n(CCOC)c2C)CS1	58*	-2	4	56	86*	-8	90*	Full FLuc ctr=31
CC1=Nc2cc(C(=O)NCCCN3CCOCC3)ccc2Sc2c(C)ccc(C)c21	10	-9	1	3	66*	47	11
CS(=O)(=O)N1CCN(c2ccc(NC(=O)c3ccc(-c4ccc(Cl)cc4)o3)cc2)CC1	2	-3	3	.	50	0	27
Clc1ccc(N2CCN(c3ncnc4c3oc3ccccc34)CC2)cc1	5	-5	13	.	58*	13	10
SMILES	Gli-Sufu block	Beta cell apopt	Shn3 3UTR inh	PAX8 reporter	Mdm2-MdmX inh	CSC inhib	Mdm2-MdmX conf	others
C[C@H]1CN([C@@H](C)CO)C(=O)c2cc(NC(=O)Nc3cccc4ccccc34)ccc2O[C@@H]1CN(C)Cc1ccccc1	.	.	.	-4	.	.	.
C[C@@H]1CCCCO[C@H](CN(C)Cc2ccc(Cl)c(Cl)c2)[C@@H](C)CN([C@H](C)CO)C(=O)c2cc(NC(=O)Nc3cccc4ccccc34)ccc2O1	.	.	.	10	.	.	.
C[C@@H]1CN([C@@H](C)CO)C(=O)c2c(c3ccccc3n2C)-c2ccccc2CO[C@@H]1CN(C)S(=O)(=O)c1cccc(F)c1	.	.	.	-55	.	.	.
O=C(CSc1nnc(-c2ccccc2)o1)Nc1ccccc1F	-11	11	43	26	-6	58	.
COc1cc(CNC(C)c2ccccc2)cc(Cl)c1OCC(=O)Nc1ccccc1 (stereo not given)	27	-6	10	-16	68*	27	56*	Full FLuc ctr=51*
Cn1nnc2c(C(N)=O)ncn2c1=O	.	.	10	17	-5	.	.
Cc1ccccc1S(=O)(=O)N1C[C@@H](O)COC[C@@H]2O[C@@H](CC(=O)O)CC[C@H]21	.	.	.	-14	.	.	.
Cc1noc(C)c1NC(=O)N(C)C[C@H]1Oc2ccc(NC(=O)Nc3ccccc3)cc2CC(=O)N([C@@H](C)CO)C[C@H]1C	.	.	.	-1	.	.	.
COc1cccc(N2CCN(C(=O)c3ccc(CS(=O)c4ccccc4C)o3)CC2)c1 (stereo not given)	25	7	24	?	51*	54	50*	Full FLuc ctr=74*
CN1CCN(c2ccc(C(=O)c3cn(-c4ccc(F)c(Cl)c4)nn3)cc2)CC1	2	-1	14	-6	81*	70	42*	Full FLuc ctr=91*
CCOc1cc(/C=C2\COc3ccccc3C2=O)cc(Br)c1OCC(=O)N(C)C	14	100*	75	10	97*	61	74*	Full FLuc ctr=59*
O=C(N/N=C\c1c(O)ccc2ccccc12)c1ccc(O)cc1	17	.	91*	?	68*	64	52*	Full FLuc ctr=32
OC(CN1CCCCC1)Cn1c2ccc(Cl)cc2c2cc(Cl)ccc21 (stereo not given)	45	.	-27	0	75*	?	20
CO[C@@H]1CN(C)C(=O)c2cc(NS(=O)(=O)c3cn(C)cn3)ccc2OC[C@H](C)N(Cc2cccc(F)c2)C[C@@H]1C	.	.	.	-7	.	.	.
C[C@@H]1CCCCO[C@@H](CN(C)C(=O)Nc2ccc(F)cc2)[C@H](C)CN([C@@H](C)CO)C(=O)c2cc(NC(=O)c3ccncc3)ccc2O1	.	.	.	18	.	.	.

High-throughput results as filed in PubChem.
